# “And” between values parts separate entries of the source, which are not always exact repeats. Equal values may be shown once. Inconclusive results are not listed. Entries that show only a call come without a potency. Some structures have more than one record in an assay (separate samples or runs), and their calls can disagree. The source made the active and inactive calls. Unless noted, calls come from the whole dose curve; as a rule, active = well fitted curve in the direction sought with a large enough effect in the repeat runs; inconclusive = weak or mixed curves; inactive = no such curve, though single readings can be large; an effect the other way counts as inactive or inconclusive.
# Tests used:
# [1] = biological target: Retinoic acid receptor RXR-alpha (Homo sapiens) (UniProt P19793); experiment: qHTS assay to identify small molecule agonists of the RXR signaling pathway (AID 1159527; calls by dose curve; note: nearly all actives have a fitted effect of over 35% in size; note: potency is the fitted concentration of half-maximal effect)
# Chain of Retinoic acid receptor RXR-alpha (Homo sapiens) (P19793 whole entry, looked up): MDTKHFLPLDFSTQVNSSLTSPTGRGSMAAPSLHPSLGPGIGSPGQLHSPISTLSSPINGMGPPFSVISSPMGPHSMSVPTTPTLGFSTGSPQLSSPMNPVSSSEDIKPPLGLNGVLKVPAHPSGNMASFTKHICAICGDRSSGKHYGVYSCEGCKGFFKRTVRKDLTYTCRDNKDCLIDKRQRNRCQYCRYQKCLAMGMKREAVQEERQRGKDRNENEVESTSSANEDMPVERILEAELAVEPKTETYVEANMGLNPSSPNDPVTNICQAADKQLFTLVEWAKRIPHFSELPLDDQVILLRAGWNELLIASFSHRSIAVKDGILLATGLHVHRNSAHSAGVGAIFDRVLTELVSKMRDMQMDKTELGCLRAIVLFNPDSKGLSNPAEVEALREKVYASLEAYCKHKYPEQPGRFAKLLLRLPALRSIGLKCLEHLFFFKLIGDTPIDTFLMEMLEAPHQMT
# Method in brief: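 Agonist mode; 9-cis retinoic acid positive control. HEK 293T UAS-bla reporter cells, 2% charcoal-stripped FBS, 16 hr compound exposure at 37 C/5% CO2. LiveBLAzer B/G FRET substrate 2 hr RT; ex 405, em 460/530 nm.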
# [2] = qHTS assay to identify small molecule agonists of the RXR signaling pathway - cell viability counter screen (AID 1159529); note: nearly all actives have a fitted effect of over 50% in size; note: potency is the fitted concentration of half-maximal effect
# Method in brief: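 Luminescence from CellTiter-Glo (30 min, RT) measured viability in the same wells as the beta-lactamase reporter readout. Cells: GeneBLAzer RXR-alpha HEK 293T, 2% charcoal-stripped FBS. Compound exposure 16 hr, 37 C.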
# [3] = qHTS assay to identify small molecule antagonists of the retinoid acid receptor (RAR) signaling pathway - cell viability counter screen (AID 1159551); note: nearly all actives have a fitted effect of over 35% in size; note: potency is the fitted concentration of half-maximal effect
# Method in brief: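 Cytotoxicity counter screen in C3RL4 cells: 6 h compound exposure with 1 uM retinol (final), viability from cellular ATP by luminescence.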
# [4] = qHTS assay to identify small molecule antagonists of the estrogen related receptor (ERR) signaling pathway from Tox21 library - cell viability counter screen (AID 1224834); note: nearly all actives have a fitted effect of over 30% in size; note: potency is the fitted concentration of half-maximal effect
# Method in brief: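 Cytotoxicity of test substances is gauged in the same ERR cells used for the antagonist screen, after 17.5 h of compound treatment at 37 C, by CellTiter-Fluor fluorescence measured after 30 min.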
# [5] = biological target: Luciferin 4-monooxygenase (Photinus pyralis) (UniProt P08659); experiment: qHTS assay to identify small molecule inhibitors of firefly luciferase (AID 1224835); note: series mostly up to about 120 µM; nearly all actives have a fitted effect of over 25% in size
# Chain of Luciferin 4-monooxygenase (Photinus pyralis) (P08659 whole entry, looked up): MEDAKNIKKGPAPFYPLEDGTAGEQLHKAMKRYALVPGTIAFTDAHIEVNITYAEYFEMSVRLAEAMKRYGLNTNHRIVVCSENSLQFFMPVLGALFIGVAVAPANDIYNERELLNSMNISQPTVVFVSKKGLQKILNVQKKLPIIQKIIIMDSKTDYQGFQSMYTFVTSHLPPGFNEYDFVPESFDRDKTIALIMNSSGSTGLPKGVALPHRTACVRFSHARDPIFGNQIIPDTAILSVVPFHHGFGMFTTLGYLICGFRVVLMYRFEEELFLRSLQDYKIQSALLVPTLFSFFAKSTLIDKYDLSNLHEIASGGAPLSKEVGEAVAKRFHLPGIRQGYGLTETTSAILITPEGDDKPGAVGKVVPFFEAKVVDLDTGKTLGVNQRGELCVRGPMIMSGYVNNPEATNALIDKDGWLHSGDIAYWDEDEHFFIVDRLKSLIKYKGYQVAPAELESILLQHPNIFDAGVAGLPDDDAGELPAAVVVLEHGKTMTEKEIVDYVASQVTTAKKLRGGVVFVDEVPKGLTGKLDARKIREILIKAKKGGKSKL
# Method in brief: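 Quantitative HTS format; KM concentrations of both substrates. Purified P. pyralis FLuc activity quantified from luminescence images.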
# [6] = qHTS assay to identify small molecule agonists of the constitutive androstane receptor (CAR) signaling pathway - cell viability counter screen (AID 1224836); note: nearly all actives have a fitted effect of over 45% in size; note: potency is the fitted concentration of half-maximal effect
# Method in brief: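 Viability read-out: CellTiter-Fluor fluorescence after 23 h compound exposure at 37 C/5% CO2 in double-stable HepG2-CYP2B6-hCAR cells, with PK11195 present at 0.75 uM final; compounds tested in 15-point titration.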
# [7] = qHTS assay to identify small molecule antagonists of the constitutive androstane receptor (CAR) signaling pathway - cell viability counter screen (AID 1224837); note: nearly all actives have a fitted effect of over 45% in size; note: potency is the fitted concentration of half-maximal effect
# Method in brief: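 Multiplexed cytotoxicity read-out for the CAR antagonist screen: double-stable HepG2-CYP2B6-hCAR cells co-treated with 50 nM CITCO (final) and compound over 15 concentrations, incubated 23 hr, then assessed by CellTiter-Fluor fluorescence.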
# [8] = biological target: Nuclear receptor subfamily 1 group I member 3 (Homo sapiens) (UniProt Q14994); experiment: qHTS assay to identify small molecule antagonists of the constitutive androstane receptor (CAR) signaling pathway (AID 1224838); note: nearly all actives have a fitted effect of over 40% in size; note: potency is the fitted concentration of half-maximal effect
# Chain of Nuclear receptor subfamily 1 group I member 3 (Homo sapiens) (Q14994 whole entry, looked up): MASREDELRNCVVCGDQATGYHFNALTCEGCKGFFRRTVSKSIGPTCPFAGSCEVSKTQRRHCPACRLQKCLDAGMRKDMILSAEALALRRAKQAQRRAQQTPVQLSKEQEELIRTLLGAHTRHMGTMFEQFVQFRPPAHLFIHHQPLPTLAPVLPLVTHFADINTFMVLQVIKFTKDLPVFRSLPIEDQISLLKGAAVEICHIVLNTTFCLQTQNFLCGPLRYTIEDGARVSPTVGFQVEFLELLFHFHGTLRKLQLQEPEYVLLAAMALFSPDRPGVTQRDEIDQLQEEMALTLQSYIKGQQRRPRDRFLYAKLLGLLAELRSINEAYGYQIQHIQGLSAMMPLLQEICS
# Method in brief: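 Compounds were titrated across 15 concentrations onto HepG2 cells double-stably expressing hCAR and a CYP2B6-2.2kb reporter, together with 50 nM CITCO (final). After 24 h at 37 C, luciferase activity was measured by luminescence.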
# [9] = biological target: Nuclear receptor subfamily 1 group I member 3 (Homo sapiens) (UniProt Q14994); experiment: qHTS assay to identify small molecule agonists of the constitutive androstane receptor (CAR) signaling pathway (AID 1224839); note: nearly all actives have a fitted effect of over 15% in size; note: potency is the fitted concentration of half-maximal effect
# Method in brief: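 Luminescence read-out (ONE-Glo, 30 min, room temperature) from double-stable HepG2-CYP2B6-hCAR cells exposed 24 h to 15-point compound series in presence of 0.75 uM PK11195 final.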
# [10] = qHTS assay to identify small molecule agonists of the retinoic acid receptor (RAR) signaling pathway (AID 1159553)
# Method in brief: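 Agonist activity was scored in C3RL4 cells bearing a retinoic acid response element luciferase construct. Cells were treated with compounds for 6 hr at 37 C, and luciferase signal was measured as luminescence.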
# [11] = qHTS assay to identify small molecule antagonists of the estrogen related receptor signaling pathway with the pleiotropic PPARgamma coactivator (PGC) from Tox21 10K library - cell viability counter screen (AID 1224840; active = well fitted cell-killing curve with a large enough effect in the repeat runs, not every such curve was filed as active; note: nearly all actives have a fitted effect of over 40% in size; note: potency is the fitted concentration of half-maximal effect)
# Method in brief: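 Step one, plate 2,000 PGC/ERR cells per well; step two, incubate 6 h at 37 C/5% CO2; step three, pin-transfer compounds; step four, incubate 17.5 h; step five, add CellTiter-Fluor and read fluorescence after 30 min.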
# [12] = qHTS assay to identify small molecule antagonists of the estrogen related receptor (ERR) signaling pathway - cell viability counter screen (AID 1224818);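 note: series mostly up to about 46 µM; viability measured after 17.5 h of compound exposure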
# Method in brief: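 Cells carrying the ERR pathway reporter were seeded and incubated for 6 hours before compound addition. After a 17.5-hour exposure at 37 C, live-cell protease activity was measured by CellTiter-Fluor fluorescence following 30 minutes of incubation.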
# [13] = qHTS assay to identify small molecule antagonists of the estrogen related receptor (ERR) signaling pathway (AID 1224819;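 note: luminescence from an ERR-driven luciferase reporter measured with One-Glo reagent; series mostly up to about 46 µM; nearly all actives have a fitted effect of over 50% in size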)
# Method in brief: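 Compounds dissolved in DMSO were pin-transferred onto ERR cells that had been plated 6 h earlier, and cells were then incubated 18 h at 37 C; signal was luciferase luminescence via One-Glo.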
# [14] = test system: estrogen-related receptor alpha (ERRalpha) with PGC-1alpha coactivator, human; experiment: qHTS assay to identify small molecule antagonists of the estrogen related receptor signaling pathway with the pleiotropic PPARgamma coactivator (PGC) (AID 1224821; calls by dose curve;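 note: series mostly up to about 46 µM; lower luminescence signal means antagonism of PGC/ERR signalling; nearly all actives have a fitted effect of over 50% in size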)
# Method in brief: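 Quantitative HTS for antagonism: PGC/ERR cells received compounds after 6 h attachment and were incubated 18 h at 37 C, with luminescence (One-Glo) as the endpoint.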
# [15] = qHTS assay to identify small molecule antagonists of the estrogen related receptor signaling pathway with the pleiotropic PPARgamma coactivator (PGC) cell viability counter screen (AID 1224822;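 note: series mostly up to about 46 µM; viability read after 17.5 h compound exposure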)
# Method in brief: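 Seed PGC/ERR cells (2,000/well); incubate 6 h at 37 C/5% CO2; pin-transfer compounds in DMSO; incubate 17.5 h at 37 C; add CellTiter-Fluor; after 30 min read fluorescence.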
# [16] = qHTS assay to identify small molecule agonists of the estrogen related receptor signaling pathway with the pleiotropic PPARgamma coactivator (PGC) (AID 1224823)
# Method in brief: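 Cell-based luciferase assay in the NTP-supplied PGC/ERR line, 2,000 cells/well; 18 h compound exposure at 37 C, luminescence after One-Glo.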
# [17] = qHTS assay to identify small molecule antagonists of the estrogen related receptor signaling pathway with the pleiotropic PPARgamma coactivator (PGC) from Tox21 10K library (AID 1224841; call rule not given here; note: actives are mostly falling curves and most rising ones were filed inactive; nearly all actives have a fitted effect of over 50% in size; note: potency is the fitted concentration of half-maximal effect)
# Method in brief: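 Antagonism in this quantitative HTS is taken from loss of luciferase signal in PGC/ERR cells. Cells (2,000/well) are treated with compounds in DMSO after a 6 h settling period and read by One-Glo luminescence after 18 h.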
# [18] = qHTS assay to identify small molecule agonists of the estrogen related receptor signaling pathway with the pleiotropic PPARgamma coactivator (PGC) from Tox21 10K library (AID 1224842); note: nearly all actives have a fitted effect of over 15% in size; note: potency is the fitted concentration of half-maximal effect
# Method in brief: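 PGC/ERR reporter cells (NTP line) were seeded 2,000 per well, rested 6 h at 37 C/5% CO2, then pin-dosed with compounds in DMSO for 18 h at 37 C; luciferase read by One-Glo luminescence after 30 min at room temperature.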
# [19] = qHTS assay to identify small molecule antagonists of the retinoic acid receptor (RAR) signaling pathway (AID 1159552; note: nearly all actives have a fitted effect of over 50% in size; note: potency is the fitted concentration of half-maximal effect)
# Method in brief: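 Luminescence from a RARE luciferase reporter in C3RL4 cells served as read-out. Cells received compounds together with 1 uM final retinol and incubated 6 hr at 37 C before detection reagent was added for 30 min at room temperature.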
smiles,measurement,setting,value
O=C(O)c1ccccc1,Potency,[1],inactive
same,Potency,[2],inactive
same,Potency,[3],inactive
same,Potency,[4],inactive
same,Potency,[5],inactive
same,Potency,[6],inactive
same,Potency,[7],inactive
same,Potency,[8],inactive
same,Potency,[9],inactive
CC1(C)S[C@@H]2[C@H](NC(=O)[C@H](N)c3ccccc3)C(=O)N2[C@H]1C(=O)O,Potency,[1],inactive
same,Potency,[2],inactive
same,Potency,[3],inactive
same,Potency,[4],inactive
same,Potency,[5],inactive
same,Potency,[6],inactive
CCCC[P+](CCCC)(CCCC)CCCC,Potency,[1],inactive
same,Potency,[2],inactive
same,Potency,[3],inactive
same,Potency,[10],inactive
same,Potency,[4],inactive
same,Potency,[6],inactive
same,Potency,[8],inactive
same,Potency,[9],inactive
same,Potency,[11],inactive
CC(C)NCC(O)c1ccc(O)c(O)c1 (stereo not drawn),Potency,[1],inactive
same,Potency,[2],inactive
same,Potency,[3],inactive
same,outcome,[12],inactive
same,Potency,[13],inactive
same,outcome,[14],inactive
same,Potency,[15],inactive
same,outcome,[16],inactive
same,Potency,[4],inactive
same,Potency,[6],inactive
same,Potency,[17],inactive
same,Potency,[18],5.4 nM (active) and 8.6 nM (active) and inactive
CC(=O)Nc1c(I)c(NC(C)=O)c(I)c(C(=O)O)c1I,Potency,[1],inactive
same,Potency,[2],inactive
same,Potency,[3],inactive
same,Potency,[10],inactive
same,Potency,[4],inactive
same,Potency,[6],inactive
same,Potency,[7],inactive
same,Potency,[11],inactive
NC(=O)c1cccnc1,Potency,[1],inactive
same,Potency,[2],inactive
same,Potency,[3],inactive
same,Potency,[4],inactive
same,Potency,[5],inactive
same,Potency,[6],inactive
same,Potency,[7],inactive
same,Potency,[8],inactive
same,Potency,[9],inactive
Cc1ccc(S(=O)(=O)O)cc1,Potency,[1],inactive
same,Potency,[2],inactive
same,Potency,[3],inactive
same,Potency,[4],inactive
same,Potency,[6],inactive
same,Potency,[7],inactive
same,Potency,[11],inactive
CC(O)(P(=O)(O)O)P(=O)(O)O,Potency,[1],inactive
same,Potency,[2],inactive
same,Potency,[3],inactive
same,Potency,[4],inactive
same,Potency,[5],inactive
same,Potency,[6],inactive
same,Potency,[7],inactive
O=c1[nH]cc(F)c(=O)[nH]1,Potency,[1],28.2 µM (active)
same,Potency,[2],45.3 µM (active) and inactive
same,Potency,[3],inactive
same,outcome,[12],inactive
same,Potency,[15],inactive
same,Potency,[4],31.8 µM (active) and inactive
CNNCc1ccc(C(=O)NC(C)C)cc1,Potency,[1],inactive
same,Potency,[2],inactive
same,Potency,[3],inactive
same,Potency,[4],inactive
same,Potency,[6],inactive
same,Potency,[7],inactive
same,Potency,[8],inactive
CN1CCc2cccc3c2[C@H]1Cc1ccc(O)c(O)c1-3,Potency,[1],inactive
same,Potency,[2],18.3 µM (active)
same,Potency,[3],69.3 µM (active)
same,Potency,[4],27.6 µM (active) and 22.8 µM (active) and 26.6 µM (active)
same,Potency,[6],49.1 µM (active) and 22.8 µM (active)
same,Potency,[7],49.1 µM (active) and 22.8 µM (active)
same,Potency,[8],inactive
same,Potency,[9],15.5 µM (active) and 9.09 µM (active) and 15 µM (active)
same,Potency,[11],30.9 µM (active) and 22.8 µM (active)
same,Potency,[17],30.9 µM (active) and 20.4 µM (active) and 29.8 µM (active)
same,Potency,[18],inactive
COc1cccc(O)c1O,Potency,[1],inactive
same,Potency,[2],inactive
same,Potency,[3],inactive
same,Potency,[19],56.6 µM (active)
same,Potency,[4],63.5 µM (active)
same,Potency,[6],inactive
same,Potency,[7],inactive
same,Potency,[8],inactive
same,Potency,[9],inactive
CC(C)c1c(C(=O)Nc2ccccc2)c(-c2ccccc2)c(-c2ccc(F)cc2)n1CC[C@@H](O)C[C@@H](O)CC(=O)O,Potency,[1],inactive
same,Potency,[2],inactive
same,Potency,[3],inactive
same,Potency,[10],inactive
same,outcome,[12],inactive
same,Potency,[15],inactive
same,Potency,[4],inactive
same,Potency,[6],inactive
same,Potency,[8],inactive
same,Potency,[9],inactive
CN1CCC[C@H]1c1cccnc1,Potency,[1],inactive
same,Potency,[2],inactive
same,Potency,[3],inactive
same,Potency,[4],inactive
same,Potency,[5],inactive
same,Potency,[6],inactive
same,Potency,[8],inactive
Nc1ccc(S(N)(=O)=O)cc1,Potency,[1],5.52 µM (active) and inactive
same,Potency,[2],inactive
same,Potency,[3],inactive
same,Potency,[4],inactive
same,Potency,[6],inactive
same,Potency,[7],inactive
same,Potency,[8],27.4 µM (active) and inactive
same,Potency,[9],inactive
CC(=O)CCC(=O)O,Potency,[1],inactive
same,Potency,[2],inactive
same,Potency,[3],inactive
same,Potency,[4],inactive
same,Potency,[5],inactive
same,Potency,[6],inactive
same,Potency,[7],inactive
same,Potency,[8],inactive
same,Potency,[9],inactive
O=C1O[C@H]([C@@H](O)CO)C(O)=C1O,Potency,[1],inactive and 12.3 µM (active)
same,Potency,[2],inactive
same,Potency,[3],inactive
same,Potency,[4],inactive
same,Potency,[5],inactive
same,Potency,[6],inactive
same,Potency,[7],inactive
same,Potency,[8],inactive
same,Potency,[9],inactive
O=C1NC(=O)C(c2ccccc2)(c2ccccc2)N1,Potency,[1],inactive
same,Potency,[2],inactive
same,Potency,[3],inactive
same,outcome,[12],inactive
same,Potency,[15],inactive
same,Potency,[4],inactive
same,Potency,[6],inactive
same,Potency,[7],inactive
same,Potency,[8],inactive
same,Potency,[9],inactive
OC[C@H]1O[C@H](O[C@]2(CCl)O[C@H](CCl)[C@@H](O)[C@@H]2O)[C@H](O)[C@@H](O)[C@H]1Cl,Potency,[1],inactive
same,Potency,[2],inactive
same,Potency,[3],inactive
same,Potency,[4],inactive
same,Potency,[6],inactive
same,Potency,[7],inactive
same,Potency,[11],inactive
Cc1cn([C@H]2C=C[C@@H](CO)O2)c(=O)[nH]c1=O,Potency,[1],inactive and 17.4 µM (active)
same,Potency,[2],inactive
same,Potency,[3],inactive
same,outcome,[12],inactive
same,Potency,[15],inactive
same,Potency,[4],inactive
same,Potency,[5],inactive
same,Potency,[6],inactive
same,Potency,[7],inactive
same,Potency,[8],inactive
same,Potency,[9],inactive
NS(=O)(=O)O,Potency,[1],inactive
same,Potency,[2],inactive
same,Potency,[3],inactive
same,Potency,[4],inactive
same,Potency,[5],inactive
same,Potency,[6],inactive
same,Potency,[8],inactive
same,Potency,[11],inactive
CCCCC(CC)C(=O)O (stereo not drawn),Potency,[1],inactive
same,Potency,[2],inactive
same,Potency,[3],inactive
same,Potency,[4],inactive
same,Potency,[6],inactive
CCCCC1(COC(=O)CCC(=O)O)C(=O)N(c2ccccc2)N(c2ccccc2)C1=O,Potency,[1],inactive
same,Potency,[2],inactive
same,Potency,[3],inactive
same,Potency,[19],inactive
same,Potency,[10],inactive
same,Potency,[4],inactive
same,Potency,[6],inactive
same,Potency,[17],inactive
same,Potency,[18],inactive

# From PubChem BioAssay (Tox21)
